The subject of experiment [1] is W2. Briefly: qHTS profiling for inhibitors of Plasmodium falciparum proliferation (AID 504749). Also: potency is read from the fitted curve at half-maximal effect; nearly all actives have a fitted effect of over 60% in size. As to conditions: P. falciparum in erythrocytes, SYBR Green DNA, 72 h; series mostly up to 28.7 µM. In a few lines:
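Infected RBCs, 0.3% parasitemia/2.5% Hct final; cpd 72 h, 37 C, 5% CO2; lysis buffer with saponin/triton/SYBR Green I, o/n RT dark; FI 485/535; norm. to artemisinin (0.29 uM) and DMSO.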

The subject of experiment [2] is HEK293. As to the kind of experiment: Cytotoxic Profiling of Annotated Libraries Using Quantitative High-Throughput Screening (AID 1296008). Also: nearly all actives have a fitted effect of over 60% in size. As to max response: % is scaled to controls: 0 for no effect and ±100 for the full control effect. The settings on record: Five cell lines viability, CellTiter-Glo ATP luminescence, 48-72 h; max response: stronger effect = lower value. In a few lines: (§1)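 Cytotoxicity was measured as CellTiter-Glo ATP luminescence, read after 10 min at room temperature. Compound treatment of the cells lasted 48 or 72 hr at 37 degrees Celsius in a qHTS format.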

The test system of experiment [3] is HaCat. The description is as above. The settings on record: Five cell lines viability, CellTiter-Glo ATP luminescence, 48-72 h; max response: stronger effect = lower value. In a few lines: as §1
(Cellular ATP, detected with luciferase, serves as a proxy for viable cell number.)

Experiment [4] has as its system KB-3-1. The description is as above. As to conditions: Five cell lines viability, CellTiter-Glo ATP luminescence, 48-72 h; max response: stronger effect = lower value. In a few lines:
as §1

Experiment [5] relates to NIH3T3. The experiment is described as above. As to conditions: Five cell lines viability, CellTiter-Glo ATP luminescence, 48-72 h; max response: stronger effect = lower value. In a few lines:
as §1

Experiment [6] relates to HACAT. Briefly: qHTS assay to identify novel small-molecules to repurpose for Merkel cell carcinoma treatment (AID 1296009). Also: nearly all actives have a fitted effect of over 60% in size. The settings on record: MCC and control cell lines, CellTiter-Glo viability, 72 h; at 44.8 µM (top of the series) unless noted. In a few lines:
(§2)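 72 hr, 37 degree celsius; NPC 8-pt / MIPE 11-pt dose response; compound pinned in DMSO; CellTiter-Glo, 10 min RT, luminescence; normalized to no-cell and DMSO controls.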
On the technique in general: qHTS replaces the single test concentration by a dilution series.

For experiment [7], the system named is MCC-13. The description is as above. The settings on record: MCC and control cell lines, CellTiter-Glo viability, 72 h; series mostly up to 46 µM. In a few lines: as §2
Experiment [8] has as its system MCC-26. Described as above. The settings on record: MCC and control cell lines, CellTiter-Glo viability, 72 h; series mostly up to 46 µM. In a few lines:
as §2

The test system of experiment [9] is MKL-1. Described as above. As to conditions: MCC and control cell lines, CellTiter-Glo viability, 72 h; series mostly up to 46 µM. In a few lines: as §2
For experiment [10], the system named is MKL-2. The experiment is described as above. As to conditions: MCC and control cell lines, CellTiter-Glo viability, 72 h; series mostly up to 46 µM. In a few lines:
as §2

Experiment [11] has as its system UISO. Described as above. The settings on record: MCC and control cell lines, CellTiter-Glo viability, 72 h; series mostly up to 46 µM. In a few lines: as §2
In experiment [12] the test system is WaGa. The experiment is described as above. The settings on record: MCC and control cell lines, CellTiter-Glo viability, 72 h; series mostly up to 46 µM. In a few lines:
as §2

Experiment [13] deals with C33A. As to the kind of experiment: Primary qHTS to identify gynecologic anti-cancer compounds using libraries of approved drugs and bioactive compounds (AID 1345084). Also: % is scaled to controls: 0 for no effect and ±100 for the full control effect; nearly all actives have a fitted effect of over 55% in size. As to conditions: Gynecologic cancer cell panel viability, ATPlite luminescence, 48 h; series mostly up to 57.5 µM. In a few lines: (§3)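 Five-concentration response, 48 h; readout is ATP-driven luciferase luminescence.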

The subject of experiment [14] is CAOV3. The description is as above. The settings on record: Gynecologic cancer cell panel viability, ATPlite luminescence, 48 h; series mostly up to 57.5 µM. In a few lines: as §3
Experiment [15] deals with CASKI. Described as above. The settings on record: Gynecologic cancer cell panel viability, ATPlite luminescence, 48 h; series mostly up to 57.5 µM. In a few lines:
as §3

For experiment [16], the system named is Es-2. Described as above. As to conditions: Gynecologic cancer cell panel viability, ATPlite luminescence, 48 h; series mostly up to 57.5 µM. In a few lines:
as §3

Experiment [17] deals with HeLa. The experiment is described as above. The settings on record: Gynecologic cancer cell panel viability, ATPlite luminescence, 48 h; series mostly up to 57.5 µM. In a few lines:
as §3

In experiment [18] the test system is CRL-7250. As to the kind of experiment: Cytotoxic Profiling of Annotated Libraries Using Quantitative High-Throughput Screening (AID 1296008). Also: nearly all actives have a fitted effect of over 60% in size. As to max response: % is scaled to controls: 0 for no effect and ±100 for the full control effect. The settings on record: Five cell lines viability, CellTiter-Glo ATP luminescence, 48-72 h; max response: stronger effect = lower value. In a few lines:
as §1

Experiment [19] relates to NIH3T3. Briefly: qHTS assay to identify novel small-molecules to repurpose for Merkel cell carcinoma treatment (AID 1296009). Also: nearly all actives have a fitted effect of over 60% in size. The settings on record: MCC and control cell lines, CellTiter-Glo viability, 72 h; at 44.8 µM (top of the series). In a few lines:
as §2

Inconclusive results are not listed. A number with no mark means an inactive call. Active and inactive are the calls of the source. Calls follow the shape of the dose curve; as a rule, active = well fitted curve in the direction sought with a large enough effect; inconclusive = small, poorly fitted or top-dose-only effect, or another doubt; inactive = no such curve, though single readings can be large; an effect the other way counts as inactive or inconclusive.

With `CO[C@]12C[C@@H](COC(=O)c3cncc(Br)c3)CN(C)[C@@H]1Cc1cn(C)c3cccc2c13`, in experiment [1], the Potency is 6.75 µM (active). In addition, the max response in experiment [2] was -26.4%; in [4], 9.31%; in [5], 0.842%. The call in [3] and in experiment [6] was inactive. Moreover, the Potency entry in [7], in experiment [8], in [9], in experiment [10], in experiment [11] and in experiment [12] was “inactive” each time. In addition, the Potency result in [13], in experiment [14], in experiment [15], in [16] and in experiment [17] was “inactive” in each case.

For the compound `CN1CCN(c2c(F)cc3c(=O)c(C(=O)O)cn4c3c2SCC4)CC1`, the results for the max response in [18] and in experiment [5] were -2.29% and -3.6%, respectively. Besides, the outcome in [3] and in experiment [6] was inactive. Also, the Potency entry in [7], in [8], in experiment [9], in experiment [10], in experiment [11] and in [12] was “inactive” in each case. In addition, the Potency result in [13], in [14], in [15], in [16] and in experiment [17] was “inactive” in each case.

For `Cc1cccc(C)c1NC(=O)CN1CCCC1`, the figures for the max response in experiment [2], in experiment [4] and in experiment [5] were 0.0979%, 8.28% and 1.81%, respectively. Also, the call in experiment [3] and in experiment [6] was inactive. In addition, the Potency entry in experiment [7], in experiment [8], in [9], in [10], in [11] and in experiment [12] was “inactive” throughout. Also, the Potency result in [13], in experiment [14], in experiment [15], in [16] and in [17] was “inactive” throughout.

For the compound `OC(C#CCN1CCCC1)(c1ccccc1)c1ccccc1`, the Potency in [1] is 2.13 µM (active). Further, the compound was classed as inactive in [18], in experiment [3] and in experiment [6]. In addition, in experiment [5], the max response was -3.64%. Also, the Potency result in [7], in experiment [8], in [9], in experiment [10], in experiment [11] and in experiment [12] was “inactive” throughout. The Potency result in [13], in experiment [14], in experiment [15], in [16] and in experiment [17] was “inactive” each time.

With `CN1CCN(C2=Nc3cc(F)ccc3Cc3ccccc32)CC1`, the Potency in [1] was 7.57 µM (active). In addition, the max response in [18] is -25%; in experiment [3] it was -42.8%; in experiment [4] it was 0.909%; in [5] it was -19.6%. Besides, the Potency entry in [7], in experiment [8], in [9], in experiment [10], in experiment [11] and in experiment [13] was “inactive” in each case. The Potency result in experiment [14], in experiment [15], in experiment [16] and in [17] was “inactive” throughout.

As to `CCCN(CCc1cccs1)[C@H]1CCc2c(O)cccc2C1`, the Potency in [1] is 1.35 µM (active). For the same compound, the max response in [18] was -5.8%. For the same compound, the result in experiment [3], in [5], in experiment [6] and in [19] was inactive. Also, the Potency result in experiment [7], in experiment [8], in experiment [9], in experiment [10], in experiment [11] and in experiment [13] was “inactive” each time. In addition, the Potency result in experiment [15], in experiment [16] and in experiment [17] was “inactive” throughout.

The record behind these values is PubChem BioAssay (NCATS).
